# According to the supplement of paper PMC10849652:
# Of roughly 7,900 targets only a part is listed; those with a hit were picked by preference. About 0.6% of all pairs of compound and target were hits. Values without a mark were called inactive.
# Tests used:
# Experiment in all cases: log2 fold change, soluble protein after heating vs DMSO (PISA); higher = thermal stabilisation; K562 cells, 10 uM, 30 min; active = over 0.2 and 3.5 SD of the protein, either way, in both replicates (recomputed)
# IRAK-1-4 Inhibitor I = compound: C1COCCN1CCN2C3=CC=CC=C3N=C2NC(=O)C4=CC(=CC=C4)[N+](=O)[O-] [IRAK-1-4 Inhibitor I]
# Summary of the method: (§1)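 K562 cells at 2×10^6 cells/mL were given 10 μM compound for 30 min. Aliquots then went through 3 min of heating across 48°C-58°C, were pooled, and were extracted in PBS with 0.5% NP-40 at 4°C, and the supernatant after 21,000xg for 90 min was quantified by TMTpro 16plex LC-MS/MS with channel sums equalised. Thermal stability relative to control samples, from duplicates, is given as log2 fold change.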
# ibrutinib = compound: C=CC(=O)N1CCC[C@@H](n2nc(-c3ccc(Oc4ccccc4)cc3)c3c(N)ncnc32)C1 [ibrutinib]
# Summary of the method: as §1
# [1] = compound: CC(=O)c1cnc2ccc(-c3cc(Cl)c(O)c(Cl)c3)nc2c1N[C@H]1CC[C@H](CN(C)C)CC1
# Summary of the method: as §1
# ralimetinib = compound: CC(C)(C)Cn1c(N)nc2ccc(-c3[nH]c(C(C)(C)C)nc3-c3ccc(F)cc3)nc21 [ralimetinib]
# Summary of the method: as §1
# [2] = compound: CC(C)(O)CC(=O)NCCn1ccc2ncnc(Nc3ccc(Oc4cccc(C(F)(F)F)c4)c(Cl)c3)c21
# Summary of the method: as §1
# [3] = compound: CC(C)C1=C2N=C(C=C(N2N=C1)NCC3=CC=CC=C3)NCCCCCCN
# Summary of the method: as §1
# [4] = compound: CC(C)C[C@@H](C=O)NC(=O)[C@H](CC(C)C)NC(=O)[C@H](CC(C)C)NC(=O)OCc1ccccc1
# Summary of the method: as §1
# pinometostat = compound: CC(C)N(C[C@H]1O[C@@H](n2cnc3c(N)ncnc32)[C@H](O)[C@@H]1O)[C@H]1C[C@@H](CCc2nc3cc(C(C)(C)C)ccc3[nH]2)C1 [pinometostat]
# Summary of the method: as §1
# [5] = compound: CC1=C(C(CC(=O)N1)C2=CC=C(C=C2)C(F)(F)F)C(=O)NC3=C(C=C4C(=C3)C=NN4)F
# Summary of the method: as §1
# [6] = compound: CC1=C(C2=C(C=C1)C(=O)C3=CC=CC=C3N2CCCN)C
# Summary of the method: as §1
# UniProt Q9H3P2, sequence (Q9H3P2 whole entry, looked up): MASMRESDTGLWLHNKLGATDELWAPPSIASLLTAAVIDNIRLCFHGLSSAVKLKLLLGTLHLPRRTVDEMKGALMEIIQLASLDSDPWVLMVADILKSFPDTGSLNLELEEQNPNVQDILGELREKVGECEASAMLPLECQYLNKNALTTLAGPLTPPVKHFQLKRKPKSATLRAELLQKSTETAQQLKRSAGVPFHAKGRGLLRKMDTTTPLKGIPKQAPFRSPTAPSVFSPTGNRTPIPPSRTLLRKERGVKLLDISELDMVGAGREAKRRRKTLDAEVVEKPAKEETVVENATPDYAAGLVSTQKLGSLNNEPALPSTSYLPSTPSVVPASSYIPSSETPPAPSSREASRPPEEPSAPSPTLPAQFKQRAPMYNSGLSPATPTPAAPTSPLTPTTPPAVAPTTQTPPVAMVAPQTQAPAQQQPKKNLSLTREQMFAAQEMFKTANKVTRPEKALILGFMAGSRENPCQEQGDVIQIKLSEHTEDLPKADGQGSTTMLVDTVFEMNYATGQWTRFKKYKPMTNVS
# UniProt Q8WUY8, sequence (Q8WUY8 whole entry, looked up): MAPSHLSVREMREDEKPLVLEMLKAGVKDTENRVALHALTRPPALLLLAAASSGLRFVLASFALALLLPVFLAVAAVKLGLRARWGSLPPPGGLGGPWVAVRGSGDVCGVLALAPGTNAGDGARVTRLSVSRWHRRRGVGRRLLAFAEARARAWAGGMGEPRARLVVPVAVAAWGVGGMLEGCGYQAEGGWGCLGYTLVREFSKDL
# UniProt P49757, sequence (P49757 whole entry, looked up): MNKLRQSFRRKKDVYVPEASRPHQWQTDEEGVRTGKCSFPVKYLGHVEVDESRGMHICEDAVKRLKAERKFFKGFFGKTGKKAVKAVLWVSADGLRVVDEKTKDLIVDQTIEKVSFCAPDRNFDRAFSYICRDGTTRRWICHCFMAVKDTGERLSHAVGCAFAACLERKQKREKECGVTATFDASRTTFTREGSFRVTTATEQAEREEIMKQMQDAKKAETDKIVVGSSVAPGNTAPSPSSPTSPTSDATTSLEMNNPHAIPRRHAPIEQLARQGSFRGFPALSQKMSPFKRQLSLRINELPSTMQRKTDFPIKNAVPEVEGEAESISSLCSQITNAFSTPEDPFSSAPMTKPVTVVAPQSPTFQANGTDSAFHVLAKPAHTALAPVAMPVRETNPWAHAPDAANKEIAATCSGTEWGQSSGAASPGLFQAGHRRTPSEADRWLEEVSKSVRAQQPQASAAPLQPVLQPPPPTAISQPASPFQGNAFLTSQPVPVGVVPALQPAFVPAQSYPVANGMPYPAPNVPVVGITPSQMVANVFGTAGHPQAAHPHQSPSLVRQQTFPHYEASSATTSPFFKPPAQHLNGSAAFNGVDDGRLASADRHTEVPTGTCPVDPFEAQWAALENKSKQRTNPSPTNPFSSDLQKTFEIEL
# UniProt P43246, sequence (P43246 whole entry, looked up): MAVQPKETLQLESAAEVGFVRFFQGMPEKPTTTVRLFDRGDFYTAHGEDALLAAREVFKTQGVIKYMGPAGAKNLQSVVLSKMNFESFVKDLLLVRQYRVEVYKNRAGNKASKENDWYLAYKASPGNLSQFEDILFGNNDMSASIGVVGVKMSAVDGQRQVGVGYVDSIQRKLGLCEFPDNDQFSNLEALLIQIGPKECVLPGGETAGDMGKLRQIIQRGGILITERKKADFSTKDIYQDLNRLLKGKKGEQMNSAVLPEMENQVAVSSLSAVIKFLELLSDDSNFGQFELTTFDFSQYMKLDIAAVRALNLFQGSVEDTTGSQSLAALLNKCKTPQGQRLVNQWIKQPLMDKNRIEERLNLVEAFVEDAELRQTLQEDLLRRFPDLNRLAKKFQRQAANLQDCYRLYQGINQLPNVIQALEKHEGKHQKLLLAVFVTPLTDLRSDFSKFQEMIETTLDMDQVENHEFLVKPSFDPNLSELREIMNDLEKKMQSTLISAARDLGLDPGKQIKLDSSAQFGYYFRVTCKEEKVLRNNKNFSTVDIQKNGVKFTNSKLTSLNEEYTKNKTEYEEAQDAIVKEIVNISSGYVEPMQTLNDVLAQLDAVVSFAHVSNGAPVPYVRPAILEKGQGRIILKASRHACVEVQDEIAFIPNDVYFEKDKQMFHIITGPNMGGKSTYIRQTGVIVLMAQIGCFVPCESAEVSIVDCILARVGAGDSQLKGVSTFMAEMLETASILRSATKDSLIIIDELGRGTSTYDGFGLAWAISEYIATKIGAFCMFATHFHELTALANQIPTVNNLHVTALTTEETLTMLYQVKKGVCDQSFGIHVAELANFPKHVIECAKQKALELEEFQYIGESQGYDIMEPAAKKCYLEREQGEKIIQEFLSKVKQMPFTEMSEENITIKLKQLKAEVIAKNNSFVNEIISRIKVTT
# UniProt Q96RE7, sequence (Q96RE7 whole entry, looked up): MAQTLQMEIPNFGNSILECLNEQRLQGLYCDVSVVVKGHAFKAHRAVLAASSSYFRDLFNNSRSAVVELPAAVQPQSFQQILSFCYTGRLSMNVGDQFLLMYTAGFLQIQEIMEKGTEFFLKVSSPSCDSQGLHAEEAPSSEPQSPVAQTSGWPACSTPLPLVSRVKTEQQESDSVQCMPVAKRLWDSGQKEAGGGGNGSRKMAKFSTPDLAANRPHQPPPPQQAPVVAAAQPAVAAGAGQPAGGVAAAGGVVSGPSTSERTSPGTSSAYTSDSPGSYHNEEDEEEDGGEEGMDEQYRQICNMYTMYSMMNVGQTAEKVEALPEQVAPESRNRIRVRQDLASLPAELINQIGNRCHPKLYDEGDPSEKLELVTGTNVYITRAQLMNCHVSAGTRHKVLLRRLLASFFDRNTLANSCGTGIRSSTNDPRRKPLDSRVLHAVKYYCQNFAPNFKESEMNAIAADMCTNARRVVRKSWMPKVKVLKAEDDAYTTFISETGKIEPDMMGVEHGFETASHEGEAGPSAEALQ
# UniProt P46934, sequence (P46934 whole entry, looked up): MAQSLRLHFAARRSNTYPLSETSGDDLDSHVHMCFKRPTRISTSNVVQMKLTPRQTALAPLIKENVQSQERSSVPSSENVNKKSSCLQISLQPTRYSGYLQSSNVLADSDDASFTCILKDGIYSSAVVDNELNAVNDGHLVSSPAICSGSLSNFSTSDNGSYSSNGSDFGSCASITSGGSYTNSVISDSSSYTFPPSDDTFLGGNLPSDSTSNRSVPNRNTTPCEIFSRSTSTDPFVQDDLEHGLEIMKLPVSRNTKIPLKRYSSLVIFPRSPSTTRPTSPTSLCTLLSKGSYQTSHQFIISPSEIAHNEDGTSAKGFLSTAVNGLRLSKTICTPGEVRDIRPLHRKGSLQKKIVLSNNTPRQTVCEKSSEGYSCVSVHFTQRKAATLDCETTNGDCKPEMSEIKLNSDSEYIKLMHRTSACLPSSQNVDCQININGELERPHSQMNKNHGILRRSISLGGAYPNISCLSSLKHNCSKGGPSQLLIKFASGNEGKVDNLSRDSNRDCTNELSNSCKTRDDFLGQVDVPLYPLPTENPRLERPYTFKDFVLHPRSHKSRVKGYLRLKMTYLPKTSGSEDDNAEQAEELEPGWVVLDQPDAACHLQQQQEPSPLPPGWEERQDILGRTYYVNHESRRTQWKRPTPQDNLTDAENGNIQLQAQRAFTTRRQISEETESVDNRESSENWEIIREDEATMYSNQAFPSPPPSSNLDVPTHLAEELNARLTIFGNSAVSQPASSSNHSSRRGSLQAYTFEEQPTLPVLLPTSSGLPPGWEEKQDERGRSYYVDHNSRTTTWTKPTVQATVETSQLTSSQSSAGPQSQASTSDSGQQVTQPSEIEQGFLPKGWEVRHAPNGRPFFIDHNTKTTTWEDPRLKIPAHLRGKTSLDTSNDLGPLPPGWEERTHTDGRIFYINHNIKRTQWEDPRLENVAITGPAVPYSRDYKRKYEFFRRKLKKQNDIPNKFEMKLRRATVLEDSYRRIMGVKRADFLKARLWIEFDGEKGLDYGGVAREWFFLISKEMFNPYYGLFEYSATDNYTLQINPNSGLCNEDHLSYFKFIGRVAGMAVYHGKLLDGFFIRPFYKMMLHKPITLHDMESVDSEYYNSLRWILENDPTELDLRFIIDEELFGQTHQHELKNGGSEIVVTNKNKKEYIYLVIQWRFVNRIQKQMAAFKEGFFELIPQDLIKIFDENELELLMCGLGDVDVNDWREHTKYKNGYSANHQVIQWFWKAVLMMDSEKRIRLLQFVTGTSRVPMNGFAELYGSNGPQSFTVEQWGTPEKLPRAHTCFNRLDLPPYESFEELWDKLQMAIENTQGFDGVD
# UniProt Q9NR45, sequence (Q9NR45 whole entry, looked up): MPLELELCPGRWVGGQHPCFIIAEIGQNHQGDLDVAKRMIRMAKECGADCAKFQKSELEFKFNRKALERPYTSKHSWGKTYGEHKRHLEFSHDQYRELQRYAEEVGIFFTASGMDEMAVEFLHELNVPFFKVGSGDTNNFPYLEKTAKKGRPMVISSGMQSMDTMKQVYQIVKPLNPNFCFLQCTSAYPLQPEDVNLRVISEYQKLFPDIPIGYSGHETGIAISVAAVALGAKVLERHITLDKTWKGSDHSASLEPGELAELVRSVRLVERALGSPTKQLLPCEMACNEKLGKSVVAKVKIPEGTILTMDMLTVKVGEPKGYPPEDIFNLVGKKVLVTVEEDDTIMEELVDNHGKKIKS
# UniProt P68402, sequence (P68402 whole entry, looked up): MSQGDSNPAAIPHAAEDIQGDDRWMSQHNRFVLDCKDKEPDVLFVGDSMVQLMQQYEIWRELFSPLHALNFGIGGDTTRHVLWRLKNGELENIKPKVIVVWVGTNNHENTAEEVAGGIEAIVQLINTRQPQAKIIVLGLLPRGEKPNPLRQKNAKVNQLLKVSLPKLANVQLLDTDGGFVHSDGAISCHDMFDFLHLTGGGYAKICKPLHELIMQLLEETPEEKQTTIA
# UniProt O75251, sequence (O75251 whole entry, looked up): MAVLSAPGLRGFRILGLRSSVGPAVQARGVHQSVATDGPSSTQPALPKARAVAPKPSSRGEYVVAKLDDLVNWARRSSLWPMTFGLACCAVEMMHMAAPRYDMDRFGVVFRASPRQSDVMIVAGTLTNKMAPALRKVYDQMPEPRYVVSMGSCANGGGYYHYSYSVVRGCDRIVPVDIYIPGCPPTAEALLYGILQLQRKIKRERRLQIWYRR
Target,log2 fold change (IRAK-1-4 Inhibitor I),log2 fold change (ibrutinib),log2 fold change [1],log2 fold change (ralimetinib),log2 fold change [2],log2 fold change [3],log2 fold change [4],log2 fold change (pinometostat),log2 fold change [5],log2 fold change [6]
NDUFB7 (UniProt P17568),0.012,0.008,0.007,0.079,-0.034,-0.002,-0.055,-0.017,0.014,0.004
PAFAH1B2 (UniProt P68402),0.013,0.017,-0.016,0.038,-0.436 (active),0.012,-0.033,0.016,0.027,0.005
NACC1 (UniProt Q96RE7),-0.026,-0.048,-0.109,-0.017,-0.058,-0.352 (active),-0.014,-0.015,0.034,-0.193
NUMBL (UniProt Q9Y6R0),0.144,-0.032,-0.349 (active),-0.032,0.044,-0.026,0.162,0.111,-0.024,
MSL1 (UniProt Q68DK7),0.007,0.01,-0.039,0.184,-0.086,0.071,-0.005,-0.1,-0.022,
NAT14 (UniProt Q8WUY8),-0.061,0.019,-0.033,-0.028,-0.257,-0.185,0.027,-0.074,0.022,-0.187
MON1B (UniProt Q7L1V2),0.047,0.037,-0.013,0.095,-0.006,-0.406 (active),0,-0.039,-0.023,0
NCAPG (UniProt Q9BPX3),-0.092,-0.033,0.084,0.038,-0.126,-0.197,-0.005,-0.003,-0.011,0.016
NDUFS7 (UniProt O75251),0.045,-0.04,-0.016,-0.1,-0.1,-0.086,0.05,-0.03,-0.005,0.043
NDUFB10 (UniProt O96000),0.015,0.009,-0.001,-0.057,-0.018,-0.11,0.023,-0.018,0,0.009
OTUD6B (UniProt Q8N6M0),-0.046,-0.017,-0.02,0.036,-0.049,-0.269 (active),0.029,0.053,0.078,-0.015
NECTIN2 isoform 2 (UniProt Q92692),-0.018,0.047,0.03,0.081,0.1,0.059,0.008,-0.008,0,
MSH2 (UniProt P43246),-0.024,-0.066,0.018,-0.031,-0.041,-0.019,0.023,-0.023,-0.015,0.357 (active)
MTOR (UniProt P42345),-0.029,-0.03,0.183,0.011,-0.084,-0.288 (active),-0.002,0.046,-0.044,0.014
NMT1 (UniProt P30419),0.023,0.028,0.017,0.017,-0.047,-0.053,0.008,0.037,0.009,-0.051
MRPS35 (UniProt P82673),-0.035,0.004,-0.082,-0.035,-0.047,-0.024,0.083,0.078,0.006,-0.186
NEDD4 isoform 4 (UniProt P46934),0.002,-0.038,0.02,-0.014,-0.027,-0.124,0.019,-0.03,-0.025,-0.065
NUMB (UniProt P49757),0.008,-0.05,-0.318 (active),0.049,-0.062,-0.086,0.053,0.061,0.047,0.079
"NA, A0A096LPI6",0.065,0.022,0.046,-0.057,0.008,0.058,-0.016,-0.043,0.018,0.004
NELFA (UniProt Q9H3P2),-0.065,0,-0.357,0.02,-0.286,-0.054,-0.043,-0.02,-0.11,0.252
NOLC1 isoform 2 (UniProt Q14978),-0.057,-0.089,-0.305 (active),0.041,0.021,-0.015,-0.086,-0.011,-0.023,-1.4 (active)
MTMR14 (UniProt Q8NCE2),0.027,-0.069,-0.015,0.004,0.028,-0.04,-0.004,-0.041,0.06,-0.029
MSH6 (UniProt P52701),-0.18,-0.088,-0.121,-0.024,-0.299,-0.544,0.039,-0.005,0.053,0.884 (active)
MRPS16 (UniProt Q9Y3D3),-0.082,0.02,-0.047,-0.008,-0.034,-0.19,0.015,0.021,0,-0.126
MUL1 (UniProt Q969V5),0.009,0.009,-0.113,-0.008,-0.068,-0.004,0.027,0.021,-0.016,-0.01
NANS (UniProt Q9NR45),0.091,-0.034,-0.01,0.015,-0.043,-0.006,-0.036,0,0.033,0.065
MYO19 (UniProt Q96H55),0.014,-0.11,0.168,0.115,0.079,-0.06,0.176,0.014,-0.198,
MYL12B (UniProt O14950),0.047,0.043,0.067,0.143,-0.013,0.005,-0.015,0.011,-0.045,-0.004
NCOA7 (UniProt Q8NI08),0.017,-0.056,-0.075,0.052,-0.005,-0.088,0.072,0.019,-0.033,-0.009
MRPL47 (UniProt Q9HD33),-0.11,0.022,0.003,0.056,0.016,-0.001,0.071,0.181,0.047,-0.083
